# In PubChem BioAssay (NCATS):
# Calls of active or inactive are those of the source. Calls come from the whole dose curve; as a rule, active = well fitted curve in the direction sought with a large enough effect; inconclusive = small, poorly fitted or top-dose-only effect, or another doubt; inactive = no such curve, though single readings can be large or run the other way.
# Molecular target: Hexokinase-4 (Homo sapiens) + Glucokinase regulatory protein (Homo sapiens) (UniProt P35557+Q14397)
# Assay: qHTS assay for inhibitors of recombinant human GCK-GKRP interaction: ADP-Glo assay (AID 743206);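 note: plate controls were DMSO plus enzyme for no effect and no enzyme for full effect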
# Details: ADP-Glo luminescence, 60 min; series mostly up to 76.9 µM; activity, positive = activation: at the top concentration
# Excerpt: Glucokinase (GCK) is a glucose sensor in hepatocytes and pancreatic beta-cells. Hepatic GCK is regulated by glucokinase regulatory protein (GKRP), which is predominantly localized to the liver. GKRP binds to GCK inhibiting its activity in the fasting state while in the presence of glucose the GKRP is displaced. There is an additional layer of regulation by fructose 1-phosphate and fructose 6-phosphate, which inhibit and enhance the GCK-GKRP interaction, respectively. GCK plays a role in glucose homeostasis and there is an interest in the development of strategies to activate GCK to lower blood glucose levels in type 2 diabetes. To date the majority of effort has focused on direct activation of GCK and the assays developed herein look to activate GCK by inhibiting its binding to GKRP. A compound that inhibits the interaction of GCK with GKRP could be important for the treatment of diabetes and can also be used as a tool compound to further elucidate GCK-GKRP biology. To that end, we have developed a sensitive HTS biochemical assay where in GCK activity is coupled to luciferase to interrogate the GCK-GKRP interaction. This assay was screened against a small compound library to look for modulators of activity.
# 2 uL of 15 nM GST-GCK and 15 nM FLAG-GKRP proteins with 2 uM S6P (columns 1-2, 4-48; Millipore, Billerica, MA) are dispensed into Greiner, white solid-bottom 1536-well assay plates; columns 3 receive buffer without GCK as a control for maximum inhibition. Compounds (23 nL) are then transferred via Kalypsys pin tool equipped with 1536-pin array (10 nL slotted pins, V&P Scientific, San Diego, CA). The library compounds are in columns 5-48 and columns 1-4 serve as controls with DMSO in columns 1 and 3 and 26 mM 1:1.5 fold serial of gluckokinase activator (GKA-EMD) in column 2 and 26 mM of the glucokinase activator (GKA-EMD) in column 4. Following addition of compound, 1 uL of ATP […] is added, and the plate is incubated for 60 minutes at room temperature. The amount of ADP is then quantified by the ADP-Glo Kit (Promega, Madison, WI). First, 2 uL of the first kit reagent is added, and the reaction is incubated for 45 minutes; then, 4 uL of the second kit reagent are added and the reaction is incubated for 30 minutes at which time the luminescence is read on a Viewlux plate reader (Perkin-Elmer, Waltham, MA). The final concentration of reagents in the reaction are 0.4 mM ATP, 25 mM Hepes pH 7.6, 25 mM KCl, 2 mM MgCl2, 1 mM DTT, 0.025% BSA, 0.01% Tween 20, 5 mM glucose. Data are normalized to DMSO-treated control columns with (maximum signal) and without (minimum signal) enzyme.
# Sequence of Hexokinase-4 (Homo sapiens) + Glucokinase regulatory protein (Homo sapiens) (P35557 whole entry, looked up): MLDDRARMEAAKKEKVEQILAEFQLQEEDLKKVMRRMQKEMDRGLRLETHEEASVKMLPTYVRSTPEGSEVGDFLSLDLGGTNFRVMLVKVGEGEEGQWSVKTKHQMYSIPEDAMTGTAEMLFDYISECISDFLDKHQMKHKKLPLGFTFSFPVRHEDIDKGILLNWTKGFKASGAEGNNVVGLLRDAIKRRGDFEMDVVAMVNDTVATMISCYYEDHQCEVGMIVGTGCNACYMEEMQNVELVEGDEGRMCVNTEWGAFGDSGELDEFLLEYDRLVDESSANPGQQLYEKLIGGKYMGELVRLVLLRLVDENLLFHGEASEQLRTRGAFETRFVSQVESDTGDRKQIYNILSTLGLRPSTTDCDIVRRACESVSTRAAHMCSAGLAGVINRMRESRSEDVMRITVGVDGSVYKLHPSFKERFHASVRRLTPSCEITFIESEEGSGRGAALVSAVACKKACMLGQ
# Sequence of Hexokinase-4 (Homo sapiens) + Glucokinase regulatory protein (Homo sapiens) (Q14397 whole entry, looked up): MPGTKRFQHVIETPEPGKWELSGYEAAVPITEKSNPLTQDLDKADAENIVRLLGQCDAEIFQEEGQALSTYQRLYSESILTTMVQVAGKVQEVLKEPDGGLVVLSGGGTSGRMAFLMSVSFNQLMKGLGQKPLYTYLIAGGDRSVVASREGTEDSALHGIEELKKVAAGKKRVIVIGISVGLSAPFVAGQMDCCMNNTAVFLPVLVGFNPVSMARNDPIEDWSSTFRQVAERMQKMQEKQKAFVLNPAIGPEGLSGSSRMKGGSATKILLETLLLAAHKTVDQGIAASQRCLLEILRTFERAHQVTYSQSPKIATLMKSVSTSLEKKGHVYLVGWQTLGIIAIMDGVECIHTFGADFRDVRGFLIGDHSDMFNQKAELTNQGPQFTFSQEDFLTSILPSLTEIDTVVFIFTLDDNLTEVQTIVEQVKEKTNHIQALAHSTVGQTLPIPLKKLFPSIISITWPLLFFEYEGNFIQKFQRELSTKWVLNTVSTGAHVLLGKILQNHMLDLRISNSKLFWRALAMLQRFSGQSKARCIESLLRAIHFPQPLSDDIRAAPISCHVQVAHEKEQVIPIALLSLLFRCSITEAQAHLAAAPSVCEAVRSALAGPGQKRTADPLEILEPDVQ
row,Structure (SMILES),"activity, positive = activation"
1,CCCCCCCCCCCCCCCCCCOC[C@H](COP(=O)([O-])OCC[N+](C)(C)C)OC,1.36% (inactive)
2,Cc1nc(N=Nc2ccc(C(=O)O)cc2)c(COP(=O)(O)O)c(C=O)c1O,-2.85% (inactive)
3,CC(C)C[C@H](NC(=O)[C@H](O)[C@H](N)Cc1ccccc1)C(=O)O,-1.67% (inactive)
4,[N-]=[N+]=Nc1ccc(C(=O)CSC[C@H](NC(=O)CC[C@H](N)C(=O)O)C(=O)NCC(=O)O)cc1,21.5% (inactive)
5,Fc1ccc(CN(C2=NCCN2)c2c(Cl)cccc2Cl)cc1,-3.88% (inactive)
6,C=CCN1CCc2c(cc(O)c(O)c2Br)[C@@H](c2ccccc2)C1,2.97% (inactive)
7,COc1ccc(CCn2nnnc2C2(c3ccc(C)cc3)CC2)cc1,3.63% (inactive)
8,CC(C)Cn1c(=O)n(C)c(=O)c2[nH]cnc21,2.54% (inactive)
9,NS(=O)(=O)c1cccc2c1c([N+](=O)[O-])cc1nc(O)c(O)nc12,5.31% (inactive)
10,NC(=O)c1ccccc1,-4.27% (inactive)
11,CC(C)(C)c1cc(/C=C(\C#N)C(N)=S)cc(C(C)(C)C)c1O,-1.94% (inactive)
12,Nc1ccc(-c2ccc3ccccc3n2)cc1,-1.68% (inactive)
13,NCC(O)c1ccc(O)c(O)c1 (stereo not given),2.52% (inactive)
14,CC(=O)C(C)=O,-0.47% (inactive)
15,O=C1Cc2c([nH]c3ccc(Br)cc23)-c2ccccc2N1,-0.432% (inactive)
16,NC1(C(=O)O)CCCCC1,2.46% (inactive)
17,O=c1[nH]ccc2c(O)cccc12,5.1% (inactive)
18,CCCN(CCc1ccccc1)C1CCc2c(O)cccc2C1 (stereo not given),3.12% (inactive)
19,O[Si](CCCN1CCCCC1)(c1ccc(F)cc1)C1CCCCC1 (stereo not given),-0.382% (inactive)
20,CC(=O)/C(C)=N/O,-1.27% (inactive)

row,Structure (SMILES),"activity, positive = activation"
1,CCc1ccc2c(-c3cccc(Cl)c3)nc(=O)n(CC)c2n1,4.78% (inactive)
2,Oc1ccc(/C=C/c2ccc(/C=C/c3ccc(O)cc3)c(Br)c2)cc1,-1.46% (inactive)
3,Nc1ncnc2c1c(-c1ccc(Oc3ccccc3)cc1)cn2C1CCCC1,-2.96% (inactive)
4,Cc1nc(N=Nc2cc(S(=O)(=O)O)c3cc([N+](=O)[O-])cc(S(=O)(=O)O)c3c2)c(COP(=O)(O)O)c(C=O)c1O,6.77% (inactive)
5,CC1CNCCN1S(=O)(=O)c1cccc2cnccc12 (stereo not given),2.89% (inactive)
6,CCCn1c(=O)c(C)cn2nc(N)nc12,0.208% (inactive)
7,O=C1C2C=CC=CC2=NC(=S)N1CCN1CCC(=C(c2ccc(F)cc2)c2ccc(F)cc2)CC1 (stereo not given),-2.75% (inactive)
8,CC(N)=O,4.35% (inactive)
9,CC(/C=C/c1cccc(Oc2ccc(F)cc2)c1)N(O)C(N)=O (stereo not given),1.37% (inactive)
10,N=C(N)c1ccc(OCCCCCOc2ccc(C(=N)N)cc2)cc1 (tested in a mixture with another compound),3.02% (inactive)
11,c1ccc2c(c1)CCC[C@H]2Nc1nc2ccccc2[nH]1,0.965% (inactive)
12,O=c1oc(Cl)c(Cl)c2ccccc12,4.1% (inactive)
13,OC[C@H]1NC[C@@H](O)[C@@H]1O,2.88% (inactive)
14,Nc1ncnc2c1ncn2C1CCCC1,2.32% (inactive)
15,CN1CCc2cc(Cl)c(O)cc2[C@@H](c2ccccc2)C1,2% (inactive)
16,N=S(=O)(O)Cc1noc2ccccc12,-0.881% (inactive)
17,O=C1OC(=O)C2C3CCC(O3)C12 (stereo not given),2.93% (inactive)
18,NC1CONC1=O (stereo not given),2.98% (inactive)
19,c1ccc2nc(C3=NCCN3)ccc2c1,4.22% (inactive)
20,NCCCCN,3.17% (inactive)
